Test [1] can be described thus: qHTS assay to identify small molecule agonists of the hypoxia (HIF-1) signaling pathway - cell viability counter screen (AID 1224844; calls by dose curve; also: nearly all actives have a fitted effect of over 50% in size). The procedure, abridged: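 Viability counter screen: HRE-bla ME-180 cells plated 5 hrs before compound addition, treated 17 hrs at 37C and 5% CO2, then CellTiter-Glo added after the FRET reporter read; luminescence after 30 min.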
(In qHTS, concentration-response curves come from the screen itself.)

A short description of test [2]: qHTS assay to identify small molecule agonists of H2AX (AID 1224845; active = well fitted activation curve with a large enough effect in the signal ratio in the repeat runs, not every such curve was filed as active; the % refers to the signal ratio; also: potency is read from the fitted curve at half-maximal effect). The procedure, abridged: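 Wild-type CHO-K1 cells, plated overnight, exposed 3hr at 37C to 15 concentrations (0.76% DMSO final). Lysed, then HTRF anti-pH2AX (S139) cryptate and anti-H2AX-d2 antibodies, 24 hr room temperature; 665/620 nm emission read.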
Test [3] can be described thus: qHTS assay to identify small molecule agonists of the hypoxia (HIF-1) signaling pathway (AID 1224846; active = well fitted activation curve with a large enough effect in the signal ratio in the repeat runs, not every such curve was filed as active; the % refers to the signal ratio). The procedure, abridged:
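Agonist mode reporter screen. ME-180 cells stably expressing bla under HRE control received test compounds in DMSO for 17 hrs (37C, 5% CO2), and beta-lactamase activity was then detected with the CCF4-AM FRET substrate.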

Test [4] can be described thus: qHTS assay to identify small molecule agonists of H2AX - cell viability counter screen (AID 1224847; calls by dose curve; also: nearly all actives have a fitted effect of over 30% in size; also: potency is read from the fitted curve at half-maximal effect). The procedure, abridged: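 Cytotoxicity counter screen in wild-type CHO-K1 cells: a 3 hr compound treatment at 37C across 15 concentrations, followed by CellTiter-Glo luminescence to gauge viable cells.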
Test [5] in a line: qHTS assay to identify small molecule antagonists of the estrogen related receptor (ERR) signaling pathway from Tox21 library (AID 1224848). Also: nearly all actives have a fitted effect of over 50% in size. Also: potency is read from the fitted curve at half-maximal effect. The procedure, abridged: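 Quantitative high-throughput format: ERR reporter cells (2,000/well) pre-incubated 6 h, treated 18 h at 37 C with compounds in DMSO alongside positive and negative controls, then read by ONE-Glo luminescence.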

Test [6] in a line: qHTS assay to identify small molecule agonists of the estrogen related receptor (ERR) signaling pathway from Tox21 library (AID 1224849; calls by dose curve; also: nearly all actives have a fitted effect of over 15% in size). The conditions noted are these: ERR reporter cell line, ONE-Glo luciferase, 18 h. The procedure, abridged:
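Quantitative HTS in agonist format: NTP ERR cell line, compounds transferred in DMSO after 6 h plating, 18 h incubation at 37 C, ONE-Glo luminescence endpoint.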

A short description of test [7]: qHTS RealTime-Glo MT Cell Viability Assay in HepG2 cells - 24 hour (AID 1224867). Also: nearly all actives have a fitted effect of over 50% in size. Also: potency is read from the fitted curve at half-maximal effect. The procedure, abridged:
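Cells + NanoLuc/prosubstrate dispensed (600 cells/well) → 5 h at 37 C/5% CO2 → compounds in DMSO transferred → 40 h incubation at 37 C, luminescence read at 0, 8, 16, 24, 32, 40 h.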

Test [8] in a line: qHTS RealTime-Glo MT Cell Viability Assay in HEK293 cells - 32 hour (AID 1224868). Also: nearly all actives have a fitted effect of over 50% in size. Also: potency is read from the fitted curve at half-maximal effect. The essentials:
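Tox21 10K qHTS, HEK293, 600 cells/well, RealTime-Glo reagent co-dispensed with cells; 5 h preincubation, compound by pintool, 37 C, luminescence at 0–40 h.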

A short description of test [9]: qHTS RealTime-Glo MT Cell Viability Assay in HepG2 cells - 40 hour (AID 1224870). Also: nearly all actives have a fitted effect of over 50% in size. Also: potency is read from the fitted curve at half-maximal effect. The essentials:
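HepG2 cells (600/well) mixed with RealTime-Glo MT reagent, settled 5 h at 37 C/5% CO2 before compound addition. Nonlytic NanoLuc luminescence from viable-cell prosubstrate reduction read repeatedly during 40 h treatment at 37 C.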

Test [10] in a line: A CellTox Green Cytotoxicity Assay to monitor cytotoxicity in HEK293 cells - 0 hour (AID 1224869). Also: nearly all actives have a fitted effect of over 50% in size. The essentials: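 Dead-cell fluorescence measured kinetically: asymmetric cyanine dye, HEK293, 600 cells/well, 5 h settle, 23 nL cpd/DMSO, 37 C, reads 0–40 h every 8 h.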

The structures appear in SMILES notation. “And” between values parts separate entries of the source, which are not always exact repeats. Equal values may be shown once. Records with an inconclusive call do not appear. A structure can be active in one record and inactive in another. The source made the active and inactive calls. Unless noted, calls follow the shape of the dose curve; as a rule, active = well fitted curve in the direction sought with a large enough effect in the repeat runs; inconclusive = weak or mixed curves; inactive = no such curve, though single readings can be large; an effect the other way counts as inactive or inconclusive.
% is scaled to controls: 0 for no effect and ±100 for the full control effect.

On to `CN(C)c1ccccc1`, for which the Potency result in test [1], in [2], in test [4], in test [5], in test [7] and in [8] was “inactive” each time. The Potency result in test [9] was “inactive”. Further, in [3], the molecule was classed as inactive. Further, the activity change, positive = activation in [6] (at 92.4 µM (top of the series)) was -1.62% (inactive) and 6.09% (inactive).
Turning to `Nc1ccc2ccccc2c1`, the Potency result in [1], in test [2], in [4], in [5], in [7] and in [8] was “inactive” in each case. The Potency entry in [10] and in test [9] was “inactive” each time. Further, the molecule was classed as inactive in [3]. Moreover, the activity change, positive = activation in test [6] (at 92.4 µM (top of the series)) was 30.3% (active).
Turning to `CC(O)CN(CC(C)O)CC(C)O` (stereo not drawn), the Potency result in [1], in test [2], in test [4], in test [7], in test [8] and in [10] was “inactive” throughout. Also, the Potency entry in test [9] was “inactive”. In addition, the molecule was classed as inactive in test [3].
Regarding `CSc1nc(NC(C)C)nc(NC(C)C)n1`, the Potency result in test [1], in test [2], in test [4], in test [5], in [7] and in test [8] was “inactive” each time. Moreover, the Potency result in test [10] and in [9] was “inactive” each time. Moreover, the molecule was classed as inactive in test [3]. Also, the activity change, positive = activation in [6] (at 92.4 µM (top of the series)) was -11% (inactive) and -12.6% (inactive).
As to `CCCCC(C#N)(Cn1cncn1)c1ccc(Cl)cc1` (stereo not drawn), the Potency entry in test [1], in [2], in test [4], in test [7], in test [8] and in test [10] was “inactive” each time. The Potency entry in test [9] is “inactive”. Also, the result in test [3] was inactive. For the same molecule, the Potency in [5] is 48.4 µM (active). Further, in test [6] (at 92.4 µM (top of the series)), the activity change, positive = activation is -34.1% (inactive) and -20% (inactive).
Take `O=C(O)CF`: the Potency result in test [1], in test [2], in test [4], in [7], in test [8] and in [10] was “inactive” each time. For the same molecule, in test [9], the Potency entry is “inactive”. The call in [3] was inactive.
Consider `Cn1c(-c2ccccc2)cc(-c2ccccc2)[n+]1C`, for which the Potency entry in test [1], in [2], in [4], in [7], in test [10] and in test [9] was “inactive” each time. The molecule was called inactive in test [3]. Also, the Potency in test [5] was 17.2 µM (active) and 21.7 µM (active); in [8], 8.69 µM (active) and 24.5 µM (active). In addition, in [6] (at 92.4 µM (top of the series)), the activity change, positive = activation was -54.1% (inactive) and -52.6% (inactive).
Regarding `ClC(Cl)(Cl)Br`, the Potency entry in [1], in test [2], in [4], in test [7], in test [8] and in [10] was “inactive” throughout. For the same molecule, the Potency result in test [9] is “inactive”. Further, in [3], the molecule was classed as inactive.
On to `COP(=S)(OC)Oc1ccc(Sc2ccc(OP(=S)(OC)OC)cc2)cc1`, for which the Potency entry in [1], in test [2], in test [4], in test [7], in [8] and in test [10] was “inactive” each time. In addition, the Potency result in [9] was “inactive”. Also, in [3], the molecule was called inactive. For the same molecule, the Potency in test [5] is 27.3 µM (active) and inactive. The activity change, positive = activation is -3.82% (inactive) in test [6] (at 42.5 µM (top of the series)) and -40% (inactive) in [6] (at 92.4 µM (top of the series)).
Regarding `CC(C)CON=O`, the Potency entry in [1], in test [2], in [4], in test [7], in test [8] and in test [10] was “inactive” throughout. In addition, in [9], the Potency entry is “inactive”. Further, the outcome in test [3] was inactive.
Turning to `CCNc1nc(Cl)nc(NC(C)(C)C#N)n1`, the Potency result in test [1], in test [2], in [4], in [7], in [8] and in [10] was “inactive” throughout. For the same molecule, the Potency entry in test [9] was “inactive”. For the same molecule, the molecule was classed as inactive in [3].
As for `CCC/C=N/O`, the Potency result in [1], in test [2], in [4], in test [7], in test [8] and in test [10] was “inactive” throughout. For the same molecule, the Potency entry in [9] was “inactive”. Further, in [3], the molecule was called inactive.
Take `CS(=O)(=O)NC(=O)c1cc(Oc2ccc(C(F)(F)F)cc2Cl)ccc1[N+](=O)[O-]`: the Potency result in test [1], in test [2], in [4], in test [7], in test [8] and in [10] was “inactive” throughout. For the same molecule, the Potency result in [9] was “inactive”. Besides, the call in [3] was inactive.
Regarding `O=P(OCCCl)(OCCCl)OCCCl`, the Potency result in test [1], in [2], in [4], in test [5], in test [7] and in test [8] was “inactive” throughout. The Potency entry in test [9] was “inactive”. Further, in [3], the outcome was inactive. In test [6] (at 92.4 µM (top of the series)), the activity change, positive = activation is 1.87% (inactive) and 3.07% (inactive).
`CCOP(=O)(OCC)OCC`: the Potency entry in [1], in [2], in test [4], in test [5], in test [7] and in test [8] was “inactive” in each case. The Potency result in [10] and in test [9] was “inactive” each time. The molecule was called inactive in test [3]. In addition, the activity change, positive = activation in test [6] (at 92.4 µM (top of the series)) is -7.79% (inactive) and 1.86% (inactive).
In the case of `CNC(=O)Oc1cccc2c1OC(C)(C)C2`, the Potency entry in [1], in [2], in [4], in test [5], in test [7] and in test [8] was “inactive” throughout. Moreover, the Potency result in test [9] was “inactive”. Also, the call in test [3] was inactive. Moreover, the activity change, positive = activation in test [6] (at 92.4 µM (top of the series)) was 3.12% (inactive) and 1.27% (inactive).
In the case of `O=C1Nc2ccc(Cl)cc2C(c2ccccc2)=NC1O` (stereo not drawn), the Potency entry in [1], in test [2], in test [4], in test [5], in test [7] and in test [8] was “inactive” in each case. The Potency entry in [10] and in test [9] was “inactive” throughout. For the same molecule, the call in [3] was inactive. The activity change, positive = activation in test [6] (at 92.4 µM (top of the series)) was -20.3% (inactive) and -12.2% (inactive).
Consider `ClC(Cl)(Cl)c1ccccc1`, for which the Potency result in test [1], in [2], in test [4], in test [7], in test [8] and in test [10] was “inactive” in each case. Besides, the Potency entry in [9] is “inactive”. Besides, the outcome in [3] was inactive.
On to `OC(c1ccc(Cl)cc1)(c1cncnc1)c1ccccc1Cl` (stereo not drawn), for which the Potency entry in [1] and in [10] was “inactive” in each case. The Potency in test [2] is 91.4 µM (active) and inactive; in test [4], 115 µM (active); in test [5], 11.1 µM (active) and 54.5 µM (active); in test [7] it was 31.4 µM (active); in test [8], 6.27 µM (active) and 24.5 µM (active); in test [9] it was 17.7 µM (active) and inactive. For the same molecule, in [3], the result was inactive. Moreover, the activity change, positive = activation in test [6] (at 92.4 µM (top of the series)) is -83.4% (inactive) and -41.2% (inactive).
Turning to `N#Cc1nn(-c2c(Cl)cc(C(F)(F)F)cc2Cl)c(N)c1S(=O)C(F)(F)F` (stereo not drawn), the Potency result in test [1], in [2], in [7], in test [10] and in test [9] was “inactive” in each case. Further, the result in test [3] was inactive. Moreover, the Potency in test [4] was 101 µM (active); in test [5] it was 5.48 µM (active) and 11.9 µM (active); in test [8], 22 µM (active). The activity change, positive = activation was -52.7% (inactive) in test [6] (at 42.5 µM (top of the series)) and -58.7% (inactive) in [6] (at 92.4 µM (top of the series)).

The values are drawn from PubChem BioAssay (Tox21).
